Assay outcomes as filed in PubChem BioAssay.
MCF10A rerep: induces DNA re-replication in MCF 10a normal breast cells; MCF 10A DNA re-replication, Hoechst nuclear intensity, 48 h; Potency, µM (titrated, usually from 46.1 µM), most hits filed as activators; 350,000 compounds, 2.9% hits; AID 624296; also: nearly all actives have a fitted effect of over 50% in size
SW480 rerep: induces DNA re-replication in SW480 colon adenocarcinoma cells; Potency, µM (doses to about 46.1 µM), actives largely listed as activators; 340,000 compounds, 1.8% hits; SW480 DNA re-replication, Hoechst DNA content imaging, 48 h; also: nearly all actives have a fitted effect of over 55% in size
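First, 250 cells per well were seeded. Next, compound or vehicle (23 nL) was pinned in, plates sat 48 hr at 37 C. Finally Hoechst was added for 40 min before fluorescence scanning.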
Gal4-VP16 FLuc: counter-screen for ROR gamma inhibitors: Gal4-VP16 reporter; Drosophila S2 Gal4-VP16 UAS-luciferase, luminescence, 20 h; Potency, µM (top dose mostly 53.6 µM), hits mostly inhibitors; 310,000 compounds, 3.5% hits;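 also: Gal4-VP16 expression switched on by copper sulfate through the metallothionein promoter; nearly all actives have a fitted effect of over 50% in size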
RORg inh: ROR gamma (mouse) transcription inhibition | P51450 | Drosophila S2 Gal4-RORgamma UAS-luciferase reporter, 20 h | Potency, µM (series often up to 53.6 µM), actives largely listed as inhibitors | 310,000 compounds, 5.4% hits; also: nearly all actives have a fitted effect of over 60% in size
Target sequence (P51450 whole entry, looked up, the tested form may be a part): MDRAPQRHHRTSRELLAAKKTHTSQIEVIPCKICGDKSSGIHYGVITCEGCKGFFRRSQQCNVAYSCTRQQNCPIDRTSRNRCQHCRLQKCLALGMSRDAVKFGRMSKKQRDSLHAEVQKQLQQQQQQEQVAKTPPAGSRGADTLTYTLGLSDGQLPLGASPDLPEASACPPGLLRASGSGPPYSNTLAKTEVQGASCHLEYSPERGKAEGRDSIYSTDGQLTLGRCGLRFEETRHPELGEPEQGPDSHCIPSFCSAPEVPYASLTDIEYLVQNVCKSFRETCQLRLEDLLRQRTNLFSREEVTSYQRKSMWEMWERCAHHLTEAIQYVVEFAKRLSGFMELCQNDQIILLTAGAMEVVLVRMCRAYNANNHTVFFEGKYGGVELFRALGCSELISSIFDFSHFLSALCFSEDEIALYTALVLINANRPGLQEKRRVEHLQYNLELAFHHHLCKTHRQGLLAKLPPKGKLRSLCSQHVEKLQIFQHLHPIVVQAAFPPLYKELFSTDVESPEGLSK
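Stable Schneider cell line, Gal4 DNA-binding domain fused to ROR gamma, UAS-luciferase. Cmpd 1 hr RT → CuSO4 700 uM final → 20 hr RT → luciferase reagent 10 min → luminescence.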
ELG1 DNA repair: blocks ELG1-dependent DNA repair in HEK293T cells. HEK293T ELG1-luciferase reporter, luminescence, 16 h; DNA damage induced by 5-fluorouridine. Potency, µM (doses to about 46.1 µM), usual class: inhibitors. 330,000 compounds, 2.3% hits; also: nearly all actives have a fitted effect of over 55% in size
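Reporter activity after DNA damage by 5-fluorouridine is monitored. Compound-treated cells incubate 16 hr at 37 °C, then ONE-Glo is added for 30 min before luminescence reading.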
Numbers stand for hits; – = inactive; ? = inconclusive; · = no result shown; [ ] = remark or other dose. Most compounds without a hit are left out; they make up all but 10% or so of the library. Calls follow the shape of the dose curve; as a rule, active = well fitted curve in the direction sought with a large enough effect; inconclusive = small, poorly fitted or top-dose-only effect, or another doubt; inactive = no such curve, though single readings can be large; an effect the other way counts as inactive or inconclusive.

SMILES	MCF10A rerep	SW480 rerep	Gal4-VP16 FLuc	RORg inh	ELG1 DNA repair
CC1CCCC(NC(=S)Nc2cccc(S(=O)(=O)N(C)C)c2)C1C (stereo unspecified)	–	–	?	13µM	?
O=C(/C=C/c1ccccc1)NC(=S)NNC(=O)Cc1cccs1	?	?	5µM	2.5µM	–
Cc1ccccc1CN(C)CCS(=O)(=O)c1cc(Cl)ccc1Cl	9.2µM	18µM	–	–	–
CSc1ccc(/C=C(/NC(=O)c2ccco2)C(=O)N2CCCCC2)cc1	–	–	–	–	–
CCCCN(CCCC)CCCNC(=O)Cn1cc2c(n1)-c1c(oc(C(=O)N3CCCC3)c1C)CC2	–	–	–	–	–
CC1=CC(C)C(C[N+]2(C)CCCCC2)C(C)C1 (stereo unspecified)	–	–	–	–	–
CCc1cc(=O)oc2cc(C)cc(OC(C)C(=O)NCCN3CCOCC3)c12 (stereo unspecified)	–	–	–	–	–
CN(Cc1ccccc1)C1CCCN(C(=O)c2ccc(Cl)s2)C1 (stereo unspecified)	–	–	–	–	–
COC(=O)c1sc(C(C)(C)C)cc1CS(=O)(=O)c1ccccn1	–	–	–	–	16.4µM
S=c1[nH]nc(CSCCOc2ccccc2)o1	–	–	–	?	–
CC1CCCC(C)N1C(=O)c1cccc2c1-c1ccccc1/C2=N/O (stereo unspecified)	–	–	–	–	21µM
N#C/C(=C\c1ccc(-c2cccc([N+](=O)[O-])c2)o1)c1nnc(N2CCOCC2)n1-c1ccccc1	·	·	–	–	5.8µM
Cc1cc(N2C(=O)C(O)=C(C(=O)c3cc4ccccc4o3)C2c2cccc(Br)c2)no1 (stereo unspecified)	18µM	–	?	?	–
Cc1cn(C2CCCCC2)c(=O)[nH]c1=O	–	–	·	·	·
CCC(CC)C(=O)OCC(=O)Nc1cccc([N+](=O)[O-])c1	–	–	–	–	?
CC1=NN(C(=O)CCc2ccccc2)C(c2ccccc2)C1 (stereo unspecified)	–	–	–[10 µM]	–	–
CC(C)CC1NC(=S)N(C2CCCCC2)C1=O (stereo unspecified)	16µM	?	?	?	–
COc1ccc(Cc2nnc(NC(=O)c3ccccc3[N+](=O)[O-])s2)cc1	23.1µM	–	–	–	–
COc1ccc(Cc2[nH]n3c(=O)cc(C(C)C)nc3c2-c2ccccc2)cc1	2.6µM	10µM	10µM	3.5µM	8.2µM
COC(=O)c1ccc(C(NC(=O)OCc2ccccc2)/C(=C/[C@@H](C)C(=O)NCc2cc(F)cc(F)c2)c2cccnc2)cc1 (stereo partly specified)	·	·	–	–	·
COc1ccc(CCNC(=O)c2cc3c(=O)n4ccccc4nc3n(C3CCCCC3)c2=N)cc1	?	2.3µM	–	–	23µM
CCc1ccc2oc(-c3cc(N)cc(C)c3O)nc2c1	?	–	8.91µM	?	?
Cc1nc(N2CCCCC2)c2c(-c3cccs3)csc2n1	21µM	–	–[10 µM]	–	?
O=C(Cc1ccc(Cl)cc1)NNC(=O)C1CC=CCC1C(=O)O (stereo unspecified)	·	·	–	–	–
O=C(Nc1nnc(-c2ccco2)o1)c1ccc(Cl)cc1	?	–	0.631µM	0.355µM	?
SMILES	MCF10A rerep	SW480 rerep	Gal4-VP16 FLuc	RORg inh	ELG1 DNA repair
CCOC(=O)c1[nH]c2ccc(Br)cc2c1NC(=O)CCN1CCC(C(=O)OCC)CC1	25.9µM	?	–	–	?
CC1CC(C)(C)OC(c2ccc(C(C)C)cc2)O1 (stereo unspecified)	–	–	·	·	·
CCc1ccc(/C([O-])=C(/C(=S)NCCN2CCOCC2)[n+]2ccccc2)cc1	6.51µM	–	–	–	–
S=C(NCc1ccncc1)Nc1ccc(Br)cc1Cl	–	–	–	–	?
CC(c1ccncn1)N(C)C(=O)c1ccc2oc(Cc3ccccc3)nc2c1 (stereo unspecified)	–	–	–	–	?
CCOc1ccccc1OCCCC(=O)Nc1sccc1C(N)=O	?	–	–	?	–
CC1=C(C#N)c2nc(N)c(C#N)c(C)c2/C1=C\c1ccc(OCC(=O)O)c(Cl)c1	–	–	–	–	–
COc1cc(/C=N/NC(=O)c2cccc(NC(=O)c3ccccc3)c2)ccc1O	–	–	–	?	–
CN(C)C(CNc1ncnc2sccc12)c1ccccc1 (stereo unspecified)	–	–	–	–	–
N#Cc1cccc(-c2cncnc2-n2ccnc2)c1	·	·	–	–	·
COc1ccc(CNC(=O)COc2ccc(C(=O)c3ccc(F)cc3)cc2)cc1	1.16µM	?	–	–	–
O=C(CC1SC(N2CCCCC2)=NC1=O)Nc1cccc(C(=O)Nc2ncccc2O)c1 (stereo unspecified)	–	–	·	·	?
CCOP(=O)(c1ccccc1)C(O)c1ccccc1 (stereo unspecified)	–	–	–	–	–
CC(/C=C/c1ccc(O)cc1)=NNc1ccccc1	23.1µM	?	·	·	·
COc1cccc(CNC(=O)C2CCN(c3nn4c(=O)cc(C)nc4s3)CC2)c1	–	–	–	–	–
COc1cc(Cl)cc(/C=C/c2ccc3ccccc3n2)c1OC(C)=O	?	?	–	–	?
COc1ccc(N2CCN(C(=O)c3cccc(NC(=O)c4ccco4)c3)CC2)cc1	–	–	–	–	–
O=C(CSCC(=O)Nc1nccs1)Nc1ccccc1	–	–[9.22 µM]	–	–	–
CCCCCCCCCCn1ccc(=N)cc1	?	20.6µM	?	7.94µM	?
CCOc1ccc(OCc2ccc(C(=O)N/N=C(\C)c3ccccn3)cc2)cc1	?	?	–	0.11µM	?
COc1ccc(C=C2C(=O)c3ccccc3C2=O)cc1O	–	–	?	?	–
OCC#CCSc1nnc(-c2ccc(Br)cc2)o1	–	–	?	?	?
CCO[C@H]1OC(C(=O)N2CCN(Cc3ccc4c(c3)OCO4)CC2)=C[C@@H](C(C)(C)C)[C@@H]1CCCO	?	–	–	–	–
